Measurements from PubChem BioAssay (EPA / NIEHS).
The source holds several records for some structures; these can differ, active in one and inactive in another. Calls of active or inactive are those of the source. The calls were made as follows: active = hit-call score of the fitted dose curve at least 0.9, where 1 is the maximum; inactive = score below 0.9.

read-out: Glutathione S-transferase M3 (GSTM3), GSTM3 (gene 2947); assay: LTEA_HepaRG_GSTM3: Life Technologies and Expression Analysis (LTEA) Assay for Glutathione S-transferase M3 (GSTM3) using HepaRG (AID 2283501); conditions: mRNA level, 48 h; actives raise or lower the signal
Procedure: LTEA_HepaRG is a cell based, multiplexed-readout assay that uses HepaRG, a human liver cell line, with measurements taken at 48 hours after chemical dosing on a 96-well plate.LTEA_HepaRG_GSTM3 is one of 102 assay component(s) measured in the LTEA HepaRG cell culture assay. It is a marker of Oxidative Stress.Data from the assay component LTEA_HepaRG_GSTM3 was analyzed into 1 endpoint. This assay endpoint, LTEA_HepaRG_GSTM3, was analyzed with bidirectional fitting relative to DMSO as the negative control and baseline of activity. Using a type of inducible reporter, measures of mRNA induction for gain or loss-of-signal activity can be used to understand regulation of transcription factor activity. To generalize the intended target to other relatable targets, this assay endpoint is annotated to the transferase intended target family, where the subfamily is alkyl and aryl transferase.
A total of 1060 chemcials from the ToxCast library were tested in eight-point concentration-response experiments. Cell culture and cytotoxicity assays were conducted at Thermo Fisher Scientific's Custom Services facility (Madison, WI). A single lot of human HepaRG cells (Thermo Fisher Scientific, Frederick, MD) was used for the cell culture experiments. 96-well format collagen type I coated plates of human HepaRG cells were prepared using established methods. Briefly, cryopreserved HepaRG cells were thawed, plated at a density of approximately 100,000 cells/well in HepaRG Thaw, Plate, and General Purpose media (HPRG770, Thermo Fisher Scientific), and incubated for 48 hours. 0.5% DMSO was selected as vehicle control to balance the requisite need of DMSO in HepaRG cultures to maintain differentiation (for example, baseline metabolism, proportions of hepatocytes vs. cholangiocytes), while enabling further hepatic receptor pathway activation (for example, PXR and CAR) in response to chemical exposure. 48 hours after plating, the culture medium was replaced with HepaRG Serum-Free Incudtion Media. Cells were exposed to each test chemical in duplicate and maintained in CO2 incubators for another 48 hours. Chemical plates were thawed to room temperature and 200x concentrations of treatment groups were prepared. 8-point conentration-reponse curves were made with the highest exposure at 100 uM, followed by half-log dilutions, all in 0.5% DMSO. Each test plate contained variouse controls, induction positive controls (1mM phenobarbital), cytotoxicity positive controls ([…] aflatoxin B1), vehicle controls (0.5% DMSO), and total lysis controls (0.5% DMSO). Cell morphology images were taken using an Essen IncuCyte FLR automated microscope, with six 96-well plates imaged in about 24 minutes. Images were captured and exported and JPEG files. Spent culture media was transfered to black-well plates for the LDH assay, and remaining media was sorted at -80 C for later use. Cells were treated with RLT buffer and frozen until shipped for gene expression analysis. Total RNA was isolated from the cell suspension in 75 uL of Buffer RLT (Qiagen, Germantown, MD 20874) by Quintiles/Expression Analysis (Durham, NC) using a custom isolation procedure. Total RNA from each plate well was transferred to a preamplification plate. Fluidigm's 96.96 Dynamic ArrayTM (Fluidigm, Amsterdam, the Netherlands) technology was used for gene expression analyses by quantitative reverse transcription polymerase chain reaction (qRT-PCR, performed by Quintiles/Expression Analysis, Durham, NC)89. Standard TaqManTM Assays (Applied Biosystems/ThermoFisher Scientific, Foster City, CA) were used to assess the expression of 93 genes selected based on their selectivity and sensitivity to important hepatic receptors known to be modulated by environmental chemicals; importance in human hepatocyte functionality; and hepatotoxicity. […]

Row | SMILES | outcome | AC50
1 | O=C(O)C(F)(F)C(F)(F)C(F)(F)C(F)(F)C(F)(F)C(F)(F)C(F)(F)F | inactive | 
2 | CC(C)OC(=O)Nc1cccc(Cl)c1 | inactive | 
3 | CCC(C)(C)C(=O)OC1=C(c2ccc(Cl)cc2Cl)C(=O)OC12CCCCC2 | inactive | 
4 | COP(=S)(OC)Oc1ccc([N+](=O)[O-])cc1 | inactive | 
5 | CNC(=O)Oc1cccc(N=CN(C)C)c1 | inactive | 
6 | COP(=O)(OC)OC=C(Cl)Cl | inactive | 
7 | Oc1ccc(Cl)cc1Cc1ccccc1 | inactive | 91.9 µM (active)
8 | O=C(O)COc1ccc(Cl)cc1Cl | inactive | 
9 | CC(C)N(C(=O)COc1nnc(C(F)(F)F)s1)c1ccc(F)cc1 | inactive | 
10 | Oc1cc(Cl)ccc1Oc1ccc(Cl)cc1Cl | inactive | 
11 | CCc1ccc(C(=O)NN(C(=O)c2cc(C)cc(C)c2)C(C)(C)C)cc1 | inactive | 
12 | O=C(NC(=O)c1c(F)cccc1F)Nc1ccc(OC(F)(F)C(F)OC(F)(F)F)c(Cl)c1 (stereo not given) | inactive | 
13 | CN1CSC(=S)N(C)C1 | inactive | 
14 | O=C1c2ccccc2C(=O)N1SC(Cl)(Cl)Cl | inactive | 
15 | ClC1C(Cl)C(Cl)C(Cl)C(Cl)C1Cl (stereo not given) | inactive | 
16 | CNC(=O)Oc1ccccc1OC(C)C | inactive | 
17 | CC1(C)C(C=C(Cl)Cl)C1C(=O)OC(C#N)c1ccc(F)c(Oc2ccccc2)c1 (stereo not given) | inactive | 
18 | OCCOc1ccccc1 | inactive | 
19 | CC1(c2ccc(Oc3ccccc3)cc2)OC(=O)N(Nc2ccccc2)C1=O (stereo not given) |  | 50.2 µM (active)
20 | O=C(O)CCCOc1ccc(Cl)cc1Cl | inactive | 

Row | SMILES | outcome | AC50
21 | O=[N+]([O-])/N=C1\NCCN1Cc1ccc(Cl)nc1 | inactive | 
22 | O=[N+]([O-])c1c(Cl)c(Cl)c(Cl)c(Cl)c1Cl | inactive | 
23 | C#CCN1C(=O)COc2cc(F)c(N3C(=O)C4=C(CCCC4)C3=O)cc21 | inactive | 
24 | N#Cc1c(Cl)c(Cl)c(Cl)c(C#N)c1Cl | inactive | 
25 | CCC(C)(NC(=O)c1cc(Cl)c(C)c(Cl)c1)C(=O)CCl (stereo not given) |  | 50.2 µM (active)
26 | C[C@H]1[C@H](c2ccc(Cl)cc2)SC(=O)N1C(=O)NC1CCCCC1 | inactive | 
27 | CCCN(CCC)c1c([N+](=O)[O-])cc(C(F)(F)F)cc1[N+](=O)[O-] | inactive | 
28 | O=S(=O)(O)C(F)(F)C(F)(F)C(F)(F)C(F)(F)C(F)(F)C(F)(F)C(F)(F)C(F)(F)F | inactive | 
29 | CC(C)(C)C(O)/C(=C\c1ccc(Cl)cc1Cl)n1cncn1 (stereo not given) | inactive | 
30 | Clc1ccccc1-c1nnc(-c2ccccc2Cl)nn1 | inactive | 
31 | CCOCN(C(=O)CCl)c1c(C)cccc1CC | inactive | 
32 | CCCN(CCOc1c(Cl)cc(Cl)cc1Cl)C(=O)n1ccnc1 |  | 78 µM (active)
33 | CCOC1Oc2ccc(OS(C)(=O)=O)cc2C1(C)C (stereo not given) | inactive | 
34 | N#CN | inactive | 
35 | CCC(C)Nc1c([N+](=O)[O-])cc(C(C)(C)C)cc1[N+](=O)[O-] (stereo not given) | inactive | 
36 | O=C(Nc1ccccc1)Nc1cnns1 | inactive | 
37 | COc1nn(CSP(=S)(OC)OC)c(=O)s1 | inactive | 
38 | Cc1[nH]c(=O)n(C(C)(C)C)c(=O)c1Cl | inactive | 
39 | CCN(CC)C(=O)SCc1ccc(Cl)cc1 | inactive | 
